14 compounds from PubChem BioAssay (NCATS) can be followed below.

Test [1] in a line: AP1 Signaling Pathway (AID 357).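 Note: ME-180 reporter cells stimulated with EGF at its EC50 level; % is set by controls: 0 for no effect and ±100 for the full control effect.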 The method, boiled down: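 Cells are seeded overnight, exposed to compound titrations and an EC50 level of EGF for 5 hours at 37 °C, then loaded with CCF4 dye for 2.5 hours. Beta-lactamase activity under the AP-1 element is read as a blue/green ratio.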
A short description of test [2]: Stat Signaling Pathway (AID 446).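 Note: ME-180 cervical cancer cells given 40 pM IL-6 alongside compound; SIE-controlled beta-lactamase reporter measured as 460/530 nm FRET emission ratio; % is set by controls: 0 for no effect and ±100 for the full control effect.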 The method, boiled down:
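Normalization used AC90 stimulation (300 pM IL-6) and AC90 inhibition (125 nM pan-JAK inhibitor at 40 pM IL-6). The underlying signal is SIE-driven beta-lactamase in ME-180 cells after 5 h IL-6 exposure with compound.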

Test [3] in a line: NFAT Signaling Pathway (AID 444).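 Note: carbachol stimulus at about its EC50 of 1 µM final; % is set by controls: 0 for no effect and ±100 for the full control effect.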 The conditions noted are these: Jurkat NFAT-bla M1, carbachol, beta-lactamase ratio, 5 h. The method, boiled down:
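Jurkat cells carrying an NFAT-driven β-lactamase reporter and co-transfected muscarinic M1 receptor were treated with compound plus carbachol (1 uM final, an EC50 level) for 5 h at 37 °C. CCF4 loading followed for 1 h at RT; 460/530 nm ratio gave %activity.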

Test [4] can be described thus: Cell Viability - HepG2 (AID 433; calls by dose curve;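 note: potency is the fitted concentration of half-maximal effect; potency for ATP loss meaning cytotoxicity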). The note with it: qHTS. The method, boiled down:
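Cytotoxicity is scored as loss of intracellular ATP in HepG2 cells exposed to compounds for 40 h. Concentration-response curves, normalized to DMSO and 100 uM tamoxifen, give AC50 values.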

Where “and” joins values, the source holds several entries; their conditions need not be identical. Equal entries are not always repeated. Inconclusive results are not listed. Calls of active or inactive are those of the source. Unless noted, calls come from the whole dose curve; as a rule, active = well fitted curve in either direction with a large enough effect (not every such curve was filed as active); inconclusive = small, poorly fitted or top-dose-only effect, or another doubt; inactive = flat fitted curve, though single readings scatter. Where only a bound is given, the exact number is not on record here.

With `CN1CCN2c3ccccc3Cc3ccccc3C2C1` (configuration not stated), the result in test [1] and in test [2] was inactive.

In the case of `CCOC(=O)Nc1ccc(NCc2ccc(F)cc2)nc1N`, the compound was called inactive in test [1] and in test [2]. The activity change, negative = inhibition in test [3] (at 38 µM (top of the series)) is -3.88% (inactive).

Take `COc1ccccc1N1CCN(CC(O)COc2cccc3ccccc23)CC1` (configuration not stated): the compound was classed as inactive in test [1] and in test [2]. Further, the activity change, negative = inhibition in test [3] (at 17.2 µM (top of the series)) is 9.92% (inactive).

Consider `CCOC(=O)C(C)(C)Oc1ccc(Cl)cc1`, for which the compound was called inactive in test [1] and in test [2]. Besides, the activity change, negative = inhibition in test [3] (at 38 µM (top of the series)) is -4.66% (inactive).

Take `NCCc1cnc[nH]1`: the outcome in test [1] and in test [2] was inactive. Besides, in test [3] (at 38 µM (top of the series)), the activity change, negative = inhibition is 2.96% (inactive).

As to `CNCCCC12CCC(c3ccccc31)c1ccccc12`, the result in test [1] and in test [2] was inactive.

As for `O=C(c1ccc(F)cc1)C1CCN(CCn2c(=O)[nH]c3ccccc3c2=O)CC1`, the outcome in test [1] and in test [2] was inactive. In test [3] (at 17.2 µM (top of the series)), the activity change, negative = inhibition is -11.4% (inactive) and -13.2% (inactive).

As to `CN(C)CCOC(c1ccccc1)c1ccccc1`, the compound was called inactive in test [1] and in test [2].

Regarding `CCc1cccc2c3c([nH]c12)C(CC)(CC(=O)O)OCC3` (configuration not stated), the compound was called inactive in test [1] and in test [2]. Also, the activity change, negative = inhibition in test [3] (at 17.2 µM (top of the series)) is 12.2% (inactive).

On to `Clc1ccc(C(c2ccccc2Cl)C(Cl)Cl)cc1` (configuration not stated), for which the Potency in test [4] is > 92 µM (inactive).

As to `CC(C)Cc1ccc(C(C)C(=O)O)cc1` (configuration not stated), the call in test [1] and in test [2] was inactive. Moreover, the activity change, negative = inhibition in test [3] (at 17.2 µM (top of the series)) was -15% (inactive).

As for `OCCN1CCN(CCCN2c3ccccc3Sc3ccc(C(F)(F)F)cc32)CC1`, the outcome in test [1] and in test [2] was inactive.

`CN(C)c1nc(N(C)C)nc(N(C)C)n1`: the call in test [1] and in test [2] was inactive. The activity change, negative = inhibition is 2.19% (inactive) and 4.9% (inactive) in test [3] (at 17.2 µM (top of the series)); 6.06% (inactive) in test [3] (at 38 µM (top of the series)).

For `CCCCc1oc2ccccc2c1C(=O)c1cc(I)c(OCCN(CC)CC)c(I)c1`, the result in test [1] and in test [2] was inactive. For the same compound, the activity change, negative = inhibition in test [3] (at 17.2 µM (top of the series)) was 4.27% (inactive).
